Source: PubChem BioAssay (NCATS)
Records with an inconclusive call do not appear. Entries that show only a call come without a potency. A number with no mark means an inactive call. Active and inactive are the calls of the source. Calls follow the shape of the dose curve; as a rule, active = well fitted curve in the direction sought with a large enough effect; inconclusive = small, poorly fitted or top-dose-only effect, or another doubt; inactive = no such curve, though single readings can be large; an effect the other way counts as inactive or inconclusive.

Key:
[1] = target: Rap guanine nucleotide exchange factor 3 (Homo sapiens) (UniProt O95398); assay: Confirmatory qHTS for agonist of cAMP-regulated guanine nucleotide exchange factor 3 (EPAC1) (AID 1645881);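 also: EPAC1 catalysed release of BODIPY-GDP from Rap1B seen as fluorescence loss; nearly all actives have a fitted effect of over 75% in size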
Sequence of Rap guanine nucleotide exchange factor 3 (Homo sapiens) (O95398 whole entry, looked up): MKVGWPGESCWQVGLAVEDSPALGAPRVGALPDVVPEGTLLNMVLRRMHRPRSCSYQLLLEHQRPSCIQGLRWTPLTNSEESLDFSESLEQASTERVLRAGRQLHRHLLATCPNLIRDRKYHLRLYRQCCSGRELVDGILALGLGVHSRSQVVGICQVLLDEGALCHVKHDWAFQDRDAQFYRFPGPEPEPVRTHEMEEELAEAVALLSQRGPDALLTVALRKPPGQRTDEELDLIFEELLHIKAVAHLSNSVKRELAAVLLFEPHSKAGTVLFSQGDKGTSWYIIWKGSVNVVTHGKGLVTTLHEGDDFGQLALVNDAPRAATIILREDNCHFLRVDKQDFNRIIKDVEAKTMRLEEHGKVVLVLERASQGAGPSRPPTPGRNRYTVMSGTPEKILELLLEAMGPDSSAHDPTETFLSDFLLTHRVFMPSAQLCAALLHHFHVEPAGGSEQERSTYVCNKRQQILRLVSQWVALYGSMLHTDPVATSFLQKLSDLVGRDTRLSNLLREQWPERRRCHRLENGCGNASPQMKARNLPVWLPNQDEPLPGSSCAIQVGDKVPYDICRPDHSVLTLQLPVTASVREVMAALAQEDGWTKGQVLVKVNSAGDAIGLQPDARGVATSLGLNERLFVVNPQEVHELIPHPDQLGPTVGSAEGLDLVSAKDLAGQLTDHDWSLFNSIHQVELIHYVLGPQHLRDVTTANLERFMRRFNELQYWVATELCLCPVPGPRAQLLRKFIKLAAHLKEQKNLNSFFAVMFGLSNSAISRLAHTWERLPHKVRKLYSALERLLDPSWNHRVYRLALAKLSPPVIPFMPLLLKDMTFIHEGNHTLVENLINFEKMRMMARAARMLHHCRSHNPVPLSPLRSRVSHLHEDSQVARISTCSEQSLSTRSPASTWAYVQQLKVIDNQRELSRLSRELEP

[2] = target: Rap guanine nucleotide exchange factor 4 (Homo sapiens) (UniProt Q8WZA2); assay: Confirmatory qHTS for agonist of cAMP-regulated guanine nucleotide exchange factor 4 (EPAC2) (AID 1645884);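 also: nucleotide exchange releases bodipy-GDP from Rap1 and this lowers its fluorescence; nearly all actives have a fitted effect of over 65% in size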
Sequence of Rap guanine nucleotide exchange factor 4 (Homo sapiens) (Q8WZA2 whole entry, looked up): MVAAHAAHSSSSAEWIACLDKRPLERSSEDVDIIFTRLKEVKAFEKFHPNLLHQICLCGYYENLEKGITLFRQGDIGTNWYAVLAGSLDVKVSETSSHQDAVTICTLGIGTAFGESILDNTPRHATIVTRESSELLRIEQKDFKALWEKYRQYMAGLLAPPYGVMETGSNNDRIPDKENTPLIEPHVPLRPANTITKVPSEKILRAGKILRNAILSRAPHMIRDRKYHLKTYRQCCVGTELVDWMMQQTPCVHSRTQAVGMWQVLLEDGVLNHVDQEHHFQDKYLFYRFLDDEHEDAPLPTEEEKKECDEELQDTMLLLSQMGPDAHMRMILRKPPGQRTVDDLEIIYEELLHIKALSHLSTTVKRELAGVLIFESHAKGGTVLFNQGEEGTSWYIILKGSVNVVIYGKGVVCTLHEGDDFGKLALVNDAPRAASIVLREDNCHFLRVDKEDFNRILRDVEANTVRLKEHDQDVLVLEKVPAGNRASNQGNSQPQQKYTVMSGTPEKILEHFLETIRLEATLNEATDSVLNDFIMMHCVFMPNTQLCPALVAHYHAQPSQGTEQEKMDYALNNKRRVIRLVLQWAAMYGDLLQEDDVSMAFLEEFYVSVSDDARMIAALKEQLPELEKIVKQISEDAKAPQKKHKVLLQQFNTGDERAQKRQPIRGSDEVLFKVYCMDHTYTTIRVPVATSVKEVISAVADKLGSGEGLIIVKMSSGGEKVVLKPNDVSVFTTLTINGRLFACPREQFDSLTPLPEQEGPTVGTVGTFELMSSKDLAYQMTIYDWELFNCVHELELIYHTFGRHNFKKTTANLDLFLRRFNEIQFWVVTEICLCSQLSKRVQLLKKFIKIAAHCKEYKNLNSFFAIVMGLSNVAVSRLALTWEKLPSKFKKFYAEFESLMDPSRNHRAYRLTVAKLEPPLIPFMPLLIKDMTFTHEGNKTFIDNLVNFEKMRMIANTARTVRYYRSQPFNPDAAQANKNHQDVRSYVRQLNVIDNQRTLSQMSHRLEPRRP

[3] = target: Rap guanine nucleotide exchange factor 4 (Homo sapiens) (UniProt Q8WZA2); assay: Confirmatory qHTS for antagonist of cAMP-regulated guanine nucleotide exchange factor 4 (EPAC2) (AID 1645885); also: nearly all actives have a fitted effect of over 25% in size; also: potency is read from the fitted curve at half-maximal effect
[4] = target: Rap guanine nucleotide exchange factor 3 (Homo sapiens) (UniProt O95398); assay: Counterscreen qHTS for antagonist of cAMP-regulated guanine nucleotide exchange factor 3 (EPAC1) (AID 1645888);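 also: fluorescence loss as bound BODIPY-GDP is released from Rap1B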
In short: (§1)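 Measured: fluorescence of BODIPY-GDP bound to Rap1B, which falls as exchange proceeds. Conditions include 50 uM competing GDP, 5 and 30 min reads, and a later cAMP challenge for antagonist detection.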

[5] = target: Rap guanine nucleotide exchange factor 3 (Homo sapiens) (UniProt O95398); assay: Counterscreen qHTS for agonist of cAMP-regulated guanine nucleotide exchange factor 3 (EPAC1) (AID 1645889); also: nearly all actives have a fitted effect of over 40% in size
In short: as §1

Row | Structure (SMILES) | Potency [1] | Potency [2] | Potency [3] | Potency [4] | Potency [5] | activation [2] | activity change, negative = inhibition [4] | activation [5] | outcome [3]
1 | C=CCc1ccccc1OCCSc1nc(-c2ccc(C(C)(C)C)cc2)nc2cc(=O)[nH]n12 | inactive | inactive | inactive | inactive | inactive |  |  |  | 
2 | CCc1ccc(N(C(=O)c2csnn2)C(C(=O)NCc2ccccc2)c2ccco2)cc1 (stereo not given) | inactive | inactive | 16.9 µM (active) | inactive | inactive |  |  |  | 
3 | O=C(NNc1c2ccccc2nc2ccccc12)c1ccccc1O | inactive | inactive | inactive | inactive | inactive |  |  |  | 
4 | O=C(c1ccc2c(c1)CCCC2)N1CCN(c2nc3ccc(F)cc3s2)CC1 | inactive | inactive | inactive | inactive | inactive |  |  |  | 
5 | O=C(Cc1ccc(Cl)cc1)Nc1cccc(C(=O)Nc2ccccc2C(=O)O)c1 | inactive |  | inactive |  |  | 8.25% [at 17.1 µM, percent relative to cAMP agonist control] | -15.6% [at 30.8 µM] | 2.92% [at 30.8 µM] | 
6 | O=S(=O)(O)c1ccc(NN=Cc2ccccc2O)cc1 | inactive |  | inactive |  |  | -8.55% [at 17.1 µM, percent relative to cAMP agonist control] | 3.2% [at 30.8 µM] | 20.1% [at 30.8 µM] | 
7 | NS(=O)(=O)c1ccc(Nc2nc(-c3cccc([N+](=O)[O-])c3)cs2)cc1 | inactive |  | inactive |  |  | 3.15% [at 17.1 µM, percent relative to cAMP agonist control] | -4.36% [at 30.8 µM] | 15.6% [at 30.8 µM] | 
8 | CCCc1nc(SC2CCCC2)c2c(=O)n(C)c(=O)n(C)c2n1 | inactive | inactive | inactive | inactive | inactive |  |  |  | 
9 | CCCCn1c(N)c(N(CCC(C)C)C(=O)c2ccc(COc3ccccc3)o2)c(=O)[nH]c1=O | inactive |  | inactive |  |  | 1.71% [at 17.1 µM, percent relative to cAMP agonist control] | 1.42% [at 30.8 µM] | 7.33% [at 30.8 µM] | 
10 | COc1cc(/C=C2/NC(=O)NC2=O)cc(Br)c1OCc1ccc(C(=O)O)cc1 | inactive |  | inactive |  |  | -3.55% [at 17.1 µM, percent relative to cAMP agonist control] | -4.68% [at 30.8 µM] | 11.1% [at 30.8 µM] | 
11 | CCOc1cc(/C=N/NC(=O)CSc2nncn2C)ccc1OC(=O)c1ccc(Cl)cc1 | inactive |  | inactive |  |  | 6.27% [at 17.1 µM, percent relative to cAMP agonist control] | 0.431% [at 30.8 µM] | 9.31% [at 30.8 µM] | 
12 | O=C(O)CCn1cc(/C=C\C(=O)c2ccc(Cl)cc2)c(-c2cccc(Br)c2)n1 | inactive |  | inactive |  |  | 4.02% [at 17.1 µM, percent relative to cAMP agonist control] | 0.257% [at 30.8 µM] | 15.3% [at 30.8 µM] | 
13 | O=[N+]([O-])c1ccc(NS(=O)(=O)c2ccc(Cl)c(Cl)c2)cc1 | inactive | inactive | inactive | inactive | inactive |  |  |  | 
14 | O=C(O)c1cccc(N2C(=O)c3cc([N+](=O)[O-])cc4cc([N+](=O)[O-])cc(c34)C2=O)c1 | inactive | inactive | 37.9 µM (active) | inactive | inactive |  |  |  | 
15 | CCC(=O)N(CCC(c1ccccc1)c1ccc2c(c1)OCO2)Cc1ccc(OC(C)C)cc1 (stereo not given) | inactive | inactive | inactive | inactive | inactive |  |  |  | 
16 | CCOC(=O)C(C)Sc1nc(-c2ccco2)cc(C(F)(F)F)c1C#N (stereo not given) | inactive |  | inactive |  |  | 0.901% [at 17.1 µM, percent relative to cAMP agonist control] | -10.8% [at 30.8 µM] | 0.691% [at 30.8 µM] | 
17 | COc1ccc(C(=O)c2nccc3ccccc23)cc1 | inactive | inactive | inactive | inactive | inactive |  |  |  | 
18 | COc1ccc(N=C2SC(C(=O)Nc3ccc(C(=O)O)cc3)CC(=O)N2Cc2cccs2)cc1 (stereo not given) | inactive |  | inactive |  |  | -0.227% [at 17.1 µM, percent relative to cAMP agonist control] | -2.18% [at 30.8 µM] | 7.24% [at 30.8 µM] | 
19 | COc1ccc2c(c1)c(=O)oc1c(C)c(OCc3cc(C(=O)O)oc3C)ccc12 | inactive | inactive | inactive | inactive | inactive |  |  |  | 
20 | CC(C)(C)c1ccc(OCc2ccc(C(=O)N/N=C/c3ccc(O)c(O)c3)cc2)cc1 | inactive |  | inactive |  |  | -9.36% [at 17.1 µM, percent relative to cAMP agonist control] | -20.9% [at 30.8 µM] | 10.5% [at 30.8 µM] | 

Row | Structure (SMILES) | Potency [1] | Potency [2] | Potency [3] | Potency [4] | Potency [5] | activation [2] | activity change, negative = inhibition [4] | activation [5] | outcome [3]
21 | CC1(C)[C@@H](O)CC[C@]2(C)C3C(O)C=C4[C@H]5C[C@@](C)(CO)CC[C@]5(C)CC[C@]4(C)[C@]3(C)CC[C@@H]12 (stereo not given in full) | inactive |  | inactive |  |  | -6.54% [at 17.1 µM, percent relative to cAMP agonist control] | -3.14% [at 30.8 µM] | -1.49% [at 30.8 µM] | 
22 | O=C(c1ccc(O)c(Br)c1)c1cc(Br)ccc1O | inactive |  | inactive |  |  | 3.68% [at 17.1 µM, percent relative to cAMP agonist control] | -2.96% [at 30.8 µM] | 26.8% [at 30.8 µM] | 
23 | Cc1[nH]c2ccc(C(=O)OC(C)C(=O)N(C)c3ccccc3)cc2c1C (stereo not given) | inactive | inactive | inactive | inactive | inactive |  |  |  | 
24 | COc1ccccc1C(CCN(Cc1ccccc1)C(C)=O)c1ccco1 (stereo not given) | inactive |  | inactive |  |  | 8.17% [at 17.1 µM, percent relative to cAMP agonist control] | -15.7% [at 30.8 µM] | 10.4% [at 30.8 µM] | 
25 | CCCCC[C@@H](C)N1C[C@@H](COCc2ccccc2)Oc2cc(N3CC[C@H](O)C3)ccc2S1(=O)=O | inactive |  | inactive |  |  | -2.04% [at 17.1 µM, percent relative to cAMP agonist control] | -7.58% [at 30.8 µM] | 2.97% [at 30.8 µM] | 
26 | Cc1ccc(OCC(=O)Nc2ccc(N3CCCC3)cc2)cc1C | inactive | inactive | inactive | inactive | inactive |  |  |  | 
27 | O=C(N/N=C/c1ccc(O)c([N+](=O)[O-])c1)C1CC1(c1ccccc1)c1ccccc1 (stereo not given) | inactive |  | inactive |  |  | 2.95% [at 17.1 µM, percent relative to cAMP agonist control] | -23.6% [at 30.8 µM] | 11.6% [at 30.8 µM] | 
28 | Cn1c(SCC(=O)Nc2ccc(C(=O)O)cc2)nc2scc(-c3ccccc3Cl)c2c1=O | inactive | inactive | 42.6 µM (active) | inactive | inactive |  |  |  | 
29 | CCOC(=O)N1CCC(Nc2nc3ccccc3n3cnnc23)CC1 | inactive |  | inactive |  |  | 3.86% [at 17.1 µM, percent relative to cAMP agonist control] | -12.2% [at 30.8 µM] | 4.26% [at 30.8 µM] | 
30 | CN(C)c1ccc(C=C(C#N)C(=O)c2ccccc2)cc1Br | inactive | inactive | inactive | inactive | inactive |  |  |  | 
31 | CC(=O)N1CCN(Cc2cc(=O)oc3ccc4ccccc4c23)CC1 | inactive |  | inactive |  |  | 4.37% [at 17.1 µM, percent relative to cAMP agonist control] | 9.94% [at 30.8 µM] | 27.9% [at 30.8 µM] | 
32 | Cc1ccc(C)c(CSC2=NC(C)(C)Nc3ccccc32)c1 | inactive | inactive |  | inactive | inactive |  |  |  | inactive [at 12.7 µM]
33 | O=C(O)C1CC(c2ccc(F)cc2)=NO1 (stereo not given) | inactive |  | inactive |  |  | -14.9% [at 17.1 µM, percent relative to cAMP agonist control] | -15.4% [at 30.8 µM] | 21.8% [at 30.8 µM] | 
34 | C#Cc1ccc([C@@H]2C=C(C(=O)NCc3ccccc3)O[C@H](OCc3ccc(CO)cc3)C2)cc1 | inactive | inactive | inactive | inactive | inactive |  |  |  | 
35 | Cc1nnc2ccc(-c3ccc(NC(=O)Cc4cccs4)cc3)nn12 | inactive |  | inactive |  |  | -1.11% [at 17.1 µM, percent relative to cAMP agonist control] | -8.86% [at 30.8 µM] | 9.02% [at 30.8 µM] | 
36 | CCc1nnc(NS(=O)(=O)c2ccc(NCc3cc(Cl)cc(Cl)c3O)cc2)s1 | inactive | inactive | 5.36 µM (active) | inactive | inactive |  |  |  | 
37 | CC(=O)Nc1ccc(S(=O)(=O)/N=C2/NC(=O)/C(=C\c3ccco3)S2)cc1 | inactive | inactive | 84.9 µM (active) | inactive | inactive |  |  |  | 
38 | CC(C)C[C@H]1CNC(=O)C(=O)N1C[C@@H]1CCCN1C[C@H](Cc1ccc(O)cc1)N1C[C@H](Cc2ccccc2)N(CC2CCCCC2)C(=O)C1=O | inactive | inactive | 47.8 µM (active) | inactive | inactive |  |  |  | 
39 | CCC(=C(c1ccc(OC)cc1)c1ccc(OC)cc1)c1cn(CC(O)CN2CCN(C)CC2)c2ccccc12 (stereo not given) | inactive |  | inactive |  |  | 8.96% [at 17.1 µM, percent relative to cAMP agonist control] | -21.5% [at 30.8 µM] | 25.5% [at 30.8 µM] | 
40 | O=C(O)CN1C(=O)/C(=C\c2cc([N+](=O)[O-])ccc2OCc2ccccc2Cl)SC1=S | inactive |  | inactive |  |  | 2.47% [at 17.1 µM, percent relative to cAMP agonist control] | -20.4% [at 30.8 µM] | 29.5% [at 30.8 µM] | 
